Data as given in PMC12864922, “TDP-43 directly inhibits mRNA accumulation in neurites through modulation of mRNA stability”.
The full ranking holds about 9,900 sequences; the median of “r (bound/input frequency ratio)” is about 0.7, and the highest 2% start at about 6.5. The entries come from a sample that favours the highest values as a whole.

B1: ENSMUSG00000043670.63|Diras1 (ssRNA)
RNA: GGGAGUUCUACAGUCCGACGAUCGCUUCGAUAUCCGCAUGCUAAGACCUCUCCCUCUAUAUCUCUUUGCUCCCCCACCCCCAUUCUAUCUGCACCCCACAACCACACACUGGAGGUUUGAUCCCUGUGGAUCUGAAAACAGGGACCUGGCUAAGGAACUGCUCAUCCCAGUCAGGCCCAGAGAGGUUACCUUGCCUCUCCAUCUCUGUCCCUGUGUGCCCAGCCAUGCCCACUGUCCCUGUCCCUCACAUUCUAUCACUGUGACCUCUGGGGAGUGCCCAUUGACCUCAUCUUCCUUCACUAACUCUUGCGGUCGCACUAGUGUGGAAUUCUCGGGUGUCAAGG
B2: ENSMUSG00000058297.300|Spock2 (ssRNA)
RNA: GGGAGUUCUACAGUCCGACGAUCGCUUCGAUAUCCGCAUGCUAAGGGCCACCCUGAUGCCCAGGAAGAGUGAGGGCAGCCCCCUGUGUGGUGGAAGAGGCUGGGCAGCUAGCUACUGGGGACCUUGUGCUGAGGCUUCCAGGACAAAGCCCCAGUCUGGCUCUCCCCCAGCCUCUCAGGGGCACUGGCUGGUCACAUCCACUGAGUAUUGAUCGGUUGGACUUUAGGGAAGAGCCUCCUCCUUCCCAUUCCUUUCUGCCACCCUGGAAUGGCCACCUUAAUCGUCAUCUCCUCGGGGGGAAUACUCUUGCGGUCGCACUAGUGUGGAAUUCUCGGGUGUCAAGG
B3: ENSMUSG00000031028.551|Tub (ssRNA)
RNA: GGGAGUUCUACAGUCCGACGAUCGCUUCGAUAUCCGCAUGCUACCUGGUUUCCCUUCUCAGCAGUCCUGGCCUCCCCUUCUCUGUAUUCCUUGCCCCAGCUACGAUAUCCUCAUGGGAUUUCAGGAUGCCAGGUGCCAUCAAAGCAUGCUUUUUUGUGGUGCCUAGCACUGUGACUGGGGCCCAACUGCCCUGCAGAGUUGGGACCUUGCACUGCCCUAGACCCUGGCUUUAGAUCUGCUUCAGUCUCCAGAACAGGCUAUGGGAUAGAUUUUUCUUUCAGUUUAUGGCCACCUGCCCAAAUUCUCUUGCGGUCGCACUAGUGUGGAAUUCUCGGGUGUCAAGG
B4: ENSMUSG00000028439.8|Fam219a|14:18;220:226 (ssRNA)
RNA: GGGAGUUCUACAGUCCGACGAUCGCUUCGAUAUCCGCAUGCUAAACCCCACCUGCAACACAUGUCAGGCCACUUCCUCCACCGCCUGCCACAUUCAGUAGUGGGCGGGGUCGCCGCGGUGCACGGGGCGCUGACCUGGGCCCGGUGGGAUGCAGCAGGAGAGACCCCUACCCUGCUGGUCCACUGGUCCCCAGCCCCGCGCCUCUUAGAGCCGCCAACCUCGUAACAGUCAUUGCUUCCUCCUAUGGUAGGACGUGUACCUCACACACAUCAAGGAGCCGGAGAAACCAAAACCGGGUCUGUCCUCUUGCGGUCGCACUAGUGUGGAAUUCUCGGGUGUCAAGG
B5: ENSMUSG00000034801.23|Sos2 (ssRNA)
RNA: GGGAGUUCUACAGUCCGACGAUCGCUUCGAUAUCCGCAUGCUAGAUUCCACGCAGCUGUCACUUGCUCAGCUCCAGUCACAGCAGCCUUGCUCAUCUUCCAGCUCCUCCUGUCCCACCAAGGCAGAAUUCAAGCCCUCUCUUACCAAAGCUGCCACCAAAGACUUACAAACGGGAGCUUUCCCACCCGCCACUGUAUAGACUGCCUCUGCUGGAAAAUGCAGAAACUCCUCAAUGACCUUGGCCAUAUGUAGUCAUUGACACUGGAAUAGUAUUUGUAAAGGUUUUUAAUUUAUUCAAAAAGACUCUUGCGGUCGCACUAGUGUGGAAUUCUCGGGUGUCAAGG
B6: ENSMUSG00000028439.145|Fam219a (ssRNA)
RNA: GGGAGUUCUACAGUCCGACGAUCGCUUCGAUAUCCGCAUGCUACUUCUGUCUAUUGGUUCCAGGCUGGAAGCAAGAGAUAAGGCUGGCCUCCUGUGCCCCAUUGCCAUUUCACCCUAGCUCAAAGUCCAGGAGCCAGGCUUCCAGAAAGGCUCUUCAAGAGCAAGCUUAAGGAAAUACAGUGAGCCAAGUGGCUGUAUGAUAUGGUAUGGUAUGGUAUGGUAUGGUAUGGUAUGGUAUGCACAUGUGUGUGCAUGUGUGUGUGCCUGUGUGUGUGCGUGUGCGUGUGUGUAUGUGUGUGCGUGCUCUUGCGGUCGCACUAGUGUGGAAUUCUCGGGUGUCAAGG
B7: ENSMUSG00000028439.139|Fam219a (ssRNA)
RNA: GGGAGUUCUACAGUCCGACGAUCGCUUCGAUAUCCGCAUGCUAUCUGCCUCAUCCCCACACCGCCCUGCCACCCCCAGUCUUCUGUCUAUUGGUUCCAGGCUGGAAGCAAGAGAUAAGGCUGGCCUCCUGUGCCCCAUUGCCAUUUCACCCUAGCUCAAAGUCCAGGAGCCAGGCUUCCAGAAAGGCUCUUCAAGAGCAAGCUUAAGGAAAUACAGUGAGCCAAGUGGCUGUAUGAUAUGGUAUGGUAUGGUAUGGUAUGGUAUGGUAUGGUAUGCACAUGUGUGUGCAUGUGUGUGUGCCUGCUCUUGCGGUCGCACUAGUGUGGAAUUCUCGGGUGUCAAGG
B8: ENSMUSG00000028439.144|Fam219a (ssRNA)
RNA: GGGAGUUCUACAGUCCGACGAUCGCUUCGAUAUCCGCAUGCUACCCAGUCUUCUGUCUAUUGGUUCCAGGCUGGAAGCAAGAGAUAAGGCUGGCCUCCUGUGCCCCAUUGCCAUUUCACCCUAGCUCAAAGUCCAGGAGCCAGGCUUCCAGAAAGGCUCUUCAAGAGCAAGCUUAAGGAAAUACAGUGAGCCAAGUGGCUGUAUGAUAUGGUAUGGUAUGGUAUGGUAUGGUAUGGUAUGGUAUGCACAUGUGUGUGCAUGUGUGUGUGCCUGUGUGUGUGCGUGUGCGUGUGUGUAUGUGUGCUCUUGCGGUCGCACUAGUGUGGAAUUCUCGGGUGUCAAGG
B9: ENSMUSG00000028439.143|Fam219a (ssRNA)
RNA: GGGAGUUCUACAGUCCGACGAUCGCUUCGAUAUCCGCAUGCUAGCCACCCCCAGUCUUCUGUCUAUUGGUUCCAGGCUGGAAGCAAGAGAUAAGGCUGGCCUCCUGUGCCCCAUUGCCAUUUCACCCUAGCUCAAAGUCCAGGAGCCAGGCUUCCAGAAAGGCUCUUCAAGAGCAAGCUUAAGGAAAUACAGUGAGCCAAGUGGCUGUAUGAUAUGGUAUGGUAUGGUAUGGUAUGGUAUGGUAUGGUAUGCACAUGUGUGUGCAUGUGUGUGUGCCUGUGUGUGUGCGUGUGCGUGUGUGUACUCUUGCGGUCGCACUAGUGUGGAAUUCUCGGGUGUCAAGG
B10: ENSMUSG00000028439.142|Fam219a (ssRNA)
RNA: GGGAGUUCUACAGUCCGACGAUCGCUUCGAUAUCCGCAUGCUACGCCCUGCCACCCCCAGUCUUCUGUCUAUUGGUUCCAGGCUGGAAGCAAGAGAUAAGGCUGGCCUCCUGUGCCCCAUUGCCAUUUCACCCUAGCUCAAAGUCCAGGAGCCAGGCUUCCAGAAAGGCUCUUCAAGAGCAAGCUUAAGGAAAUACAGUGAGCCAAGUGGCUGUAUGAUAUGGUAUGGUAUGGUAUGGUAUGGUAUGGUAUGGUAUGCACAUGUGUGUGCAUGUGUGUGUGCCUGUGUGUGUGCGUGUGCGUGCUCUUGCGGUCGCACUAGUGUGGAAUUCUCGGGUGUCAAGG
B11: ENSMUSG00000028439.146|Fam219a (ssRNA)
RNA: GGGAGUUCUACAGUCCGACGAUCGCUUCGAUAUCCGCAUGCUAUCUAUUGGUUCCAGGCUGGAAGCAAGAGAUAAGGCUGGCCUCCUGUGCCCCAUUGCCAUUUCACCCUAGCUCAAAGUCCAGGAGCCAGGCUUCCAGAAAGGCUCUUCAAGAGCAAGCUUAAGGAAAUACAGUGAGCCAAGUGGCUGUAUGAUAUGGUAUGGUAUGGUAUGGUAUGGUAUGGUAUGGUAUGCACAUGUGUGUGCAUGUGUGUGUGCCUGUGUGUGUGCGUGUGCGUGUGUGUAUGUGUGUGCGUGUGUGUGCUCUUGCGGUCGCACUAGUGUGGAAUUCUCGGGUGUCAAGG
B12: ENSMUSG00000004113.108|Cacna1b|97:101;113:118;234:238 (ssRNA)
RNA: GGGAGUUCUACAGUCCGACGAUCGCUUCGAUAUCCGCAUGCUAGGACCCAGCAAAUCCAAAUCCUAUGUCAUGGCCUCCAGCAUCCAGGGUGGGUCCUUGGGACUUUUCUUAGGAGGGACUUUCUGAGCCUCGUGGAGACACACGUUUGUCCAAAACACACGCAUGGGAGAUAGGGUACCCCUGAAAGCAAGGAAAGGAGCCCAGCUGUGGCCUGGUAGCACCUGCCGGCACCAGUGAUCUCACGUCUCUUGUGGUCUUGGAGUCAAAUAGCACAUCAUACUAGAGAUGCGCUCAAGGGCCUGCUCUUGCGGUCGCACUAGUGUGGAAUUCUCGGGUGUCAAGG
B13: ENSMUSG00000042529.323|Kcnj12 (ssRNA)
RNA: GGGAGUUCUACAGUCCGACGAUCGCUUCGAUAUCCGCAUGCUAGAUGCUGUAUUUUCAAAUUCUCCUGCCCUCUUUUCCCCUUUUUCCCUGUAUUUAUUUAUUGCUUGUGCUAAAGACCAAACUAGCCGCCCCCUUUAGUGCACCCAAUGGAGGAAGCCACUGAGGGGGGAGCCGUGUGCCUGUGCCAGGCAGGAAAGCUUGGCCCCUGGGAAGUGUGUGAGAAGGAAAACCAGGGUGUGUGUGCACGCAUGUGCAGACGUGCUCACACGAUCGUCUCCCUGUGUGGGAAACUUGGUAUGCAGCUCUUGCGGUCGCACUAGUGUGGAAUUCUCGGGUGUCAAGG

What follows are binders tested against TDP-43 (Homo sapiens, UniProt Q13148 1-414) (assay: RNA Bind-n-Seq with designed 260-mer pool; 25 mM Tris-HCl, 150 mM KCl, 3 mM MgCl2, BSA (printed 500 mg/mL), 20 units/mL SUPERase IN; pH not stated; 500 nM RNA pool, 1 h, 4 C; TDP-43 5, 50, 500 nM; high values mean tight binding). Conditions: protein: recombinant; tags: SBP (GST cleaved off with PreScission; pGEX-GST-SBP).
TDP-43, sequence (Q13148 whole entry): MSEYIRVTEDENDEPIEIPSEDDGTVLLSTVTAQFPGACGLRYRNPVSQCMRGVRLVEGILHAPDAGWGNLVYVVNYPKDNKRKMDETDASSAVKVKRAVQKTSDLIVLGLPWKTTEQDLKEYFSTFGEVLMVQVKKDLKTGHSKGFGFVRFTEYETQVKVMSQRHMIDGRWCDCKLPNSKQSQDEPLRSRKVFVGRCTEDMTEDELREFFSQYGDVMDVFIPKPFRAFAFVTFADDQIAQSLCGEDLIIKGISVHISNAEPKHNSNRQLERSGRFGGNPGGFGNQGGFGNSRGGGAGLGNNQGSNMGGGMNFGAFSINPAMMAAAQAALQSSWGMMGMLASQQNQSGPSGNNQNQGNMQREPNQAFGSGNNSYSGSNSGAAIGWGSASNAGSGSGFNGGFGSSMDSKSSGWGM
Method in brief: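 For each oligo, R gives binding as its mapped-read-normalized abundance after pulldown divided by its abundance in input. Bead-captured SBP-tagged TDP-43 (5, 50 or 500 nM) was incubated with 500 nM of an in vitro-transcribed 260-nt 3′ UTR oligo pool for 1 h at 4 °C in 25 mM Tris-HCl, 150 mM KCl, 3 mM MgCl2, BSA and SUPERase IN on streptavidin beads. Washed, biotin-eluted RNA was reverse transcribed, PCR-amplified and sequenced.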
With B1 the binding signal was 2.02 R (bound/input frequency ratio). In the case of B2, the binding signal is reported as 0.798 R (bound/input frequency ratio). B3 was tested, and the binding signal was 0.798 R (bound/input frequency ratio). With B4 the binding signal was 0.367 R (bound/input frequency ratio). With B5 the binding signal was 0.462 R (bound/input frequency ratio). In the case of B6, the binding signal is reported as 8.23 R (bound/input frequency ratio). In the case of B7, the binding signal is reported as 2.12 R (bound/input frequency ratio). For B8, the binding signal was 6.06 R (bound/input frequency ratio). B9 was tested, and the binding signal was 5.96 R (bound/input frequency ratio). For B10, the binding signal was 4.5 R (bound/input frequency ratio). B11 was tested, and the binding signal was 7.87 R (bound/input frequency ratio). In the case of B12, the binding signal is reported as 0.293 R (bound/input frequency ratio). For B13, the binding signal was 2.13 R (bound/input frequency ratio).
